An excerpt weighted towards active compounds, which were near 13% of everything screened.
USP17 inh: blocks human USP17 ubiquitin-rhodamine cleavage; purified USP17, Ub-rhodamine cleavage fluorescence, 3 h; inhibition, % at 50 µM; hit rate 6.5% among 47,000
USP30 block: human USP30 deubiquitinase inhibition; Q70CQ3; purified USP30, Ub-rhodamine cleavage fluorescence; inhibition, % at 25 µM; hit rate 5.3% among 47,000; AID 1645860
USP28 block: blocks human USP28 ubiquitin-rhodamine cleavage. AID 1645857. purified USP28, Ub-rhodamine cleavage fluorescence, 30 min. hit rate 3% among 47,000. Q96RU2. inhibition, % at 25 µM
USP8 block: blocks human USP8 ubiquitin-rhodamine cleavage; P40818; purified USP8, Ub-rhodamine cleavage fluorescence, 30 min; inhibition, % at 20 µM; hit rate 4.2% among 47,000
Numbers without * were called inactive; i = inactive; . = no result shown. Rule as the data show it: active = inhibition above about 30%; inactive = the rest.

SMILES	USP17 inh	USP30 block	USP28 block	USP8 block
CSc1ncccc1C(=O)OCc1ccc(Cl)c(Cl)c1	45*	25	44*	13
O=C(C1CCN(c2cnc3nccnc3c2)CC1)N1CCN(c2ccccc2F)CC1	-79	-235	-64	-48
CO\C=C(C(=O)OC)/C(C)=C\C=C\c1ccc(OCC=C(C)C)c(O)c1	40*	27	22	8
CC(=O)N1CCN(c2nc3c(s2)CC(C(=O)NCc2ccccc2C)CC3)CC1 (configuration not stated)	6	12	7	0
O=C(c1ccc(S(=O)(=O)N2CCOCC2)cc1)N1CCN(C23CC4CC(CC(C4)C2)C3)CC1	-13	12	-14	-10
Cc1ccc(C(=O)N2CCC3(CC2)NCCc2[nH]cnc23)cc1C	-12	-105	-26	13
O=C1N(Cc2ccc(F)cc2)c2ccccc2S(=O)(=O)N1Cc1ccc(F)cc1	3	13	12	5
Cc1c(C)n(-c2ccc(Br)cn2)c2ncn(Cc3ccccc3)c(=N)c12	-33	-167	-42	44*
COc1cccc(NC(=O)C2C3C=CC4(O3)C2C(=O)N(CCc2ccccc2Cl)C4C(=O)NC2CCCCC2)c1 (configuration not stated)	39*	39*	-1	4
Cn1nc(-c2nc(C3CC3)no2)c2c1CCN(C(=O)c1ccccc1F)C2	8	17	10	17
COc1cccc(NC(=O)Nc2ccc(NC(C)=O)cc2)c1	22	-3	51*	2
O=C(CCc1nnc2n(Cc3ccccc3)c(=O)c3ccccc3n12)NCc1cccnc1	18	38*	9	1
Cc1ccc(Nc2c(-c3cccnc3)nc3cc(C)ccn23)cc1	-9	32*	33*	-30
NC(=O)Cn1c(=O)n(Cc2ccc(C(=O)NC3CCCC3)cc2)c(=O)c2ccccc21	53*	29	23	26
C/C(Nc1ccc2oc(=O)ccc2c1)=C1/C(=O)CC2[C@H]1C2(C)C (some centres not stated)	.	-141	-31	41*
COCCCN1CCS(=O)(=O)c2c(Cl)c(F)nc(Oc3ccccc3)c21	41*	-2	7	35*
CCN1C(=O)[C@H]2CN(C(C)=O)C[C@H]2C12CCN(C(=O)NCc1ccccc1C)CC2	7	13	1	-13
COc1ccc(N2CCN(c3ncnc4sc(C(=O)Nc5ccc(Oc6ccccc6)cc5)c(C)c34)CC2)cc1	2	2	7	16
Cc1cc(Nc2nc3ccccc3nc2Nc2cccc(Cl)c2)n(-c2ccccc2)n1	3	16	-12	-22
CCN1CCc2nc(NC(=O)COc3ccc(Nc4ccccc4)cc3)sc2C1	29	1	25	79*
O=C(COc1ccc(Cl)cc1Cl)Nc1ccc2sccc2c1	41*	46*	0	4
O=C(Nc1nnc(-c2cccs2)o1)C(c1ccccc1)c1ccccc1	19	45*	14	-8
CNc1nccnc1C1CN(S(=O)(=O)c2ccccc2C)CCO1 (configuration not stated)	-10	-9	-16	-8
O=C(NCc1ccccc1)c1ccc2ncsc2c1	-6	1	1	-18
O=C(c1cn(-c2cccc(Cl)c2)nn1)N1CCc2ccccc2C1	8	23	6	5
SMILES	USP17 inh	USP30 block	USP28 block	USP8 block
COc1ccc(NC(=O)Cn2c(=O)n(C3CCCC3)c(=O)c3cc(OC)c(OC)cc32)cc1OC	39*	17	14	24
O=C(Nc1cc(=O)[nH]c2nc(COc3ccccc3)nn12)c1ccc(Cl)cc1	.	-137	-39	35*
COc1ccc2oc(C(=O)Nc3ccc4ccccc4n3)c(C)c2c1	32*	-76	-11	-12
COc1ccccc1CNC(=O)c1ccc(-c2csc(C)n2)cc1	-1	1	27	-4
O=C(Nc1cc(=O)[nH]c2nc(COc3ccccc3)nn12)c1ccccc1	-104	i	-157	-11
O=C(c1[nH]nc2c1COc1ccccc1-2)N1CCN(c2ccccn2)CC1	-14	-31	7	50*
